± gives the standard deviation.
What was measured:
[1] = tested on: MILI (PIWIL2) piRISC loaded with piRNA #1 (26 nt); assay: pre-steady-state target cleavage rate (min^-1); guide: piRNA #1 5'p-UGAGGUAGUAGGUUGUAUAGUAUCCA; higher = faster piRNA-guided slicing of the target; settings: auxiliary factor: 500 nM mouse GTSF1;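 further: 1 nM active piRISC with 0.1 nM target library at 33 °C single turnover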
In short: (§1)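 At 33 °C in HEPES–potassium acetate buffer, a transcribed, DNA-blocked target RNA library […] was exposed for 0–8 or 0–960 min to 1 nM active affinity-purified piRISC carrying a single synthetic guide, with or without 500 nM GTSF1 partner protein. Uncleaved targets were sequenced and normalised to depth and to weakly complementary targets. With three trials pooled and k3 capped at 0.0001 min^-1, a burst-and-steady-state fit produced the pre-steady-state cleavage rate.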

[2] = tested on: EfPiwi piRISC loaded with piRNA #1 (26 nt); assay: pre-steady-state target cleavage rate (min^-1); auxiliary factor: 500 nM Ephydatia muelleri Gtsf1; guide: piRNA #1 5'p-UGAGGUAGUAGGUUGUAUAGUAUCCA; MIWI and MILI are mouse PIWI proteins and EfPiwi is from a freshwater sponge; tags in brackets are library labels; higher = faster piRNA-guided slicing of the target
In short: as §1

| Sequence | pre-steady-state target cleavage rate [1] | pre-steady-state target cleavage rate [2] |
| --- | --- | --- |
| GGAGACGAUACUAUACAACCUACUUCCUCA | 0.0885 ± 0.024 | 0.00431 ± 0.0018 |
| GGAGACCUAACUAUACAACCUACUACCUCC [g2:g21:cont:t1C] | 0.175 ± 0.03 | 0.00701 ± 0.0033 |
| GGAGACCUAACUAUACAACCUACUUCCUCA | 0.0606 ± 0.02 | 0.00336 ± 0.0029 |
| GGAGACCAUACUAUACAACCUACUACCAUCA | 0.168 ± 0.027 | 0.0041 ± 0.0029 |
| GGAGACCUUACUAUCACAACCUACUACCUCA | 0.143 ± 0.016 | 0.00983 ± 0.0039 |
| GGAGACCUUACUAUACAUCCUACUACCUGA | 0.195 ± 0.033 | 0.00345 ± 0.0024 |
| GGAGUGGAUACUAUACAUCCUACUACCUGA | 0.0983 ± 0.018 | 0.00497 ± 0.0018 |
| GGAGACGAUACUAAACUACCUACUACCUCA | 0.24 ± 0.018 | 0.00228 ± 0.0021 |
| GGAGUGGAAACUAUACAACCUACUACCUCA | 0.225 ± 0.02 | 0.0504 ± 0.018 |
| GGAGAGCGAUACUAUACAACCUACUACCUCA | 0.249 ± 0.02 | 0.0132 ± 0.006 |
| GGAGUGGAUACUAUACCACCUACUACCUCA | 0.188 ± 0.012 | 0.0104 ± 0.004 |
| GGAGUGGAUACUAAACAACCUACUACCACA | 0.113 ± 0.011 | 0.003 ± 0.0021 |
| GGAGACCUAUCUAUACAACCUACUGCCUCA | 0.0855 ± 0.013 | 0.00997 ± 0.0044 |
| GGAGACGAUACUAUAACAACCUACUACCUCA | 0.142 ± 0.012 | 0.00793 ± 0.0029 |
| GGAGAGGUUACUAUACAUCCUACUACCUCA | 0.191 ± 0.016 | 0.00567 ± 0.0029 |
| GGAGACCAUACUAUACAACCUACUACCCCA | 0.156 ± 0.024 | 0.00577 ± 0.0028 |
| GGAGACCUAUGUAUACAACCUACUACCUCU [g2:g19:cont:t1U] | 0.0508 ± 0.0069 | 0.404 ± 0.18 |
| GGAGACCAUACUAUACAACCUACUUGCUCA | 0.13 ± 0.032 | 0.00354 ± 0.002 |
| GGAGACGGAUACUAUACAACCUACUACCUCA | 0.234 ± 0.018 | 0.221 ± 0.062 |
| GGAGACCUUACUAUACCAACCUACUACCUCA | 0.00685 ± 0.0036 | 0.00457 ± 0.0029 |
| GGAGAGGAUACAUAACAACCUACUACCUCA | 0.123 ± 0.011 | 0.00445 ± 0.004 |
| GGAGACCUUACUAUACAAGCUACUACCUGA | 0.158 ± 0.021 | 0.00346 ± 0.003 |
| GGAGAGGAUACUAUACAACCUACUACCUUA | 0.19 ± 0.018 | 0.204 ± 0.073 |
| GGAGACCUUACUAUACAACCUAGUACCUCA | 0.0616 ± 0.011 | 0.00384 ± 0.0019 |
| GGAGACGAUACUGUACAACCUACUACCUCA | 0.169 ± 0.018 | 0.0777 ± 0.025 |
| GGAGUCGAUAGUAUACAACCUACUACCUCA | 0.154 ± 0.011 | 0.0054 ± 0.0038 |
| GGAGACCUAACUAUAUAACCUACUACCUCA | 0.117 ± 0.015 | 0.0063 ± 0.0034 |

| Sequence | pre-steady-state target cleavage rate [1] | pre-steady-state target cleavage rate [2] |
| --- | --- | --- |
| GGAGACGAUACUAUAGAACCUACUACCUGA | 0.0908 ± 0.021 | 0.00292 ± 0.0011 |
| GGAGAGGAUACUUUACAACCUACUACCACA | 0.152 ± 0.015 | 0.0019 ± 0.0011 |
| GGAGACGAUACUAUACAACCUACUACCUCU [g2:g24:cont:t1U] | 0.24 ± 0.019 | 1.35 ± 0.49 |
| GGAGAGCAUACUAUACAACCUACAACCUCA | 0.133 ± 0.015 | 0.0026 ± 0.0017 |
| GGAGUGGAUACUAUAUAACCUACUACCUCA | 0.191 ± 0.0088 | 0.117 ± 0.045 |
| GGAGACGAUACUAUACAACCUACUACUCA | 0.125 ± 0.019 | 0.00549 ± 0.0025 |
| GGAGACCAUACUAUCAACCUACUACCUCA | 0.199 ± 0.022 | 0.0101 ± 0.005 |
| GGAGACCAUACUAUACAACCUACUACCUUA | 0.22 ± 0.024 | 0.0127 ± 0.0048 |
| GGAGACCAUACUUAUACAACCUACUACCUCA | 0.132 ± 0.016 | 0.0757 ± 0.028 |
| GGAGUGGAUACUAUACAACCUACUACCGCA | 0.0694 ± 0.0095 | 0.00573 ± 0.002 |
| GGAGACCAUACUAUACAUCGUACUACCUCA | 0.0535 ± 0.0071 | 0.0027 ± 0.0021 |
| GGAGAGGAUACUAUACAACCUACUACCUCA [g2:g25:cont:t1A] | 0.206 ± 0.017 | 0.0912 ± 0.033 |
| GGAGACCUAUCUAUACAAGCUACUACCUGA | 0.125 ± 0.019 | 0.00244 ± 0.0023 |
| GGAGAGGAUACUAUACAACCUACUACCACA | 0.171 ± 0.017 | 0.00641 ± 0.0021 |
| GGAGACCAUACUAUACAACCUACUAACUCA | 0.0993 ± 0.021 | 0.00957 ± 0.0048 |
| GGAGACCAUACUAUACAACCUUCUACCUCA | 0.00761 ± 0.0026 | 0.00625 ± 0.0028 |
| GGAGACGAUACUAUACAACCUAGUACCUCA | 0.0648 ± 0.014 | 0.00506 ± 0.0014 |
| GGAGACGAUACUAUACAACCUACUACCUCG [g2:g24:cont:t1G] | 0.183 ± 0.014 | 0.115 ± 0.037 |
| GGAGACCAAACUAUACAACCUACUAGCUCA | 0.0778 ± 0.029 | 0.00453 ± 0.0034 |
| GGAGACCUAACUCAUACAACCUACUACCUCA | 0.0742 ± 0.033 | 0.0159 ± 0.0089 |
| GGAGACCAUACUAUACAACCUGCUACCUCA | 0.0337 ± 0.0076 | 0.0759 ± 0.029 |
| GGAGACCAUACUAUACAACCUACGUACCUCA | 0.11 ± 0.018 | 0.00254 ± 0.0023 |
| GGAGAGGAUACUAUACAACCUAGUACCUCA | 0.00636 ± 0.0033 | 0.00393 ± 0.0016 |
| GGAGUGGAUGCUAUACAACCUACUACCUCA | 0.152 ± 0.022 | 0.0921 ± 0.046 |
| GGAGACCUUACUAUACAUCCUACUACCACA | 0.246 ± 0.02 | 0.0038 ± 0.0032 |
| GGAGACCAUAUAUACAACCUACUACCUCA | 0.05 ± 0.0081 | 0.00541 ± 0.0043 |
